Reference: PubChem BioAssay (NCATS)
Records with an inconclusive call do not appear. Activity calls are given as the source filed them. Calls follow the shape of the dose curve; as a rule, active = well fitted curve in the direction sought with a large enough effect; inconclusive = small, poorly fitted or top-dose-only effect, or another doubt; inactive = no such curve, though single readings can be large; an effect the other way counts as inactive or inconclusive.

Assays:
[1] = Quantitative High-Throughput drug screen in 47 multiple myeloma cell lines against the NCATS MIPE library collection: KMS27_JCRB cell viability assay (AID 1918970); settings: KMS27 myeloma cells, CellTiter-Glo ATP viability, 48 h; viability (% of DMSO): at 45.8 µM (top of the series); also: nearly all actives have a fitted effect of over 30% in size
Summary of the method: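 Each line is seeded at 500 cells per well and treated with library compounds for 48 hours under 37 °C, 5% CO2. CellTiter-Glo is then added for 5 min at room temperature before median relative luminescence is recorded.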

[2] = Quantitative High-Throughput drug screen in 47 multiple myeloma cell lines against the NCATS MIPE library collection: KMS12BM_JCRB cell viability assay (AID 1918971); also: nearly all actives have a fitted effect of over 35% in size
Summary of the method: (§1)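 qHTS of the MIPE 4.0 collection: 500 myeloma cells/well, 48 h drug exposure at 37C in 5% CO2, then CellTiter-Glo for 5 min at room temperature before luminescence reading.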

[3] = Quantitative High-Throughput drug screen in 47 multiple myeloma cell lines against the NCATS MIPE library collection: KMS20_JCRB cell viability assay (AID 1918973); also: nearly all actives have a fitted effect of over 45% in size
Summary of the method: (§2)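 CellTiter-Glo ATP luminescence gave viability after 48 h compound treatment at 37C of 500 multiple myeloma cells per well. Normalisation used DMSO-only wells as 100% and media-only wells as 0% viability; primary qHTS of approved and investigational drugs.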

[4] = Quantitative High-Throughput drug screen in 47 multiple myeloma cell lines against the NCATS MIPE library collection: KMS21BM_JCRB cell viability assay (AID 1918974); settings: ATP luminescence, 48 h; viability: at 45.8 µM (top of the series)
Summary of the method: as §2

[5] = Quantitative High-Throughput drug screen in 47 multiple myeloma cell lines against the NCATS MIPE library collection: MMM1_PLB cell viability assay (AID 1918976); also: nearly all actives have a fitted effect of over 35% in size
Summary of the method: (§3)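 MIPE 4.0 approved/investigational drugs; 500 cells/well; 48 h 37 °C humidified 5% CO2; CTG luminescence readout; DMSO = 100%, media = 0% viability.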

[6] = Quantitative High-Throughput drug screen in 47 multiple myeloma cell lines against the NCATS MIPE library collection: NCIH929_DSMZ cell viability assay (AID 1918978); also: nearly all actives have a fitted effect of over 35% in size
Summary of the method: as §3

[7] = Quantitative High-Throughput drug screen in 47 multiple myeloma cell lines against the NCATS MIPE library collection: KMS12PE_JCRB cell viability assay (AID 1918972); also: nearly all actives have a fitted effect of over 30% in size
Summary of the method: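 Approved and investigational drugs from MIPE 4.0 were added by pin tool to 500 cells per well. After 48 hours at 37C, ATP-based CellTiter-Glo luminescence indicated remaining viability.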

[8] = Quantitative High-Throughput drug screen in 47 multiple myeloma cell lines against the NCATS MIPE library collection: KMS26_JCRB cell viability assay (AID 1918975); also: nearly all actives have a fitted effect of over 45% in size
Summary of the method: as §1

[9] = Quantitative High-Throughput drug screen in 47 multiple myeloma cell lines against the NCATS MIPE library collection: MOLP8_DSMZ cell viability assay (AID 1918977); also: nearly all actives have a fitted effect of over 45% in size
Summary of the method: as §3
Potency is read from the fitted curve at half-maximal effect.

CCOC(=O)[C@H](CCc1ccccc1)N[C@@H](C)C(=O)N1[C@@H](C(=O)O)C[C@H]2CCC[C@@H]21
active: Potency [1] 7.43 µM | Potency [2] 23.5 µM | Potency [3] 4.69 µM | Potency [4] 5.26 µM | Potency [5] 18.7 µM | Potency [6] 7.43 µM

CON=C(C(=O)N[C@@H]1C(=O)N2C(C(=O)O)=C(Cn3ccc(=N)n3CCO)CS[C@H]12)c1csc(N)n1
inactive: Potency [1] | Potency [2] | Potency [7] | Potency [4] | Potency [8] | Potency [9] | Potency [6]

NC[C@H]1O[C@H](O[C@H]2[C@@H](O)[C@@H](O[C@H]3O[C@H](CO)[C@@H](O)[C@H](N)[C@@H]3O)[C@H](N)C[C@@H]2N)[C@H](N)C[C@H]1O
active: Potency [5] 2.09 µM
inactive: Potency [1] | Potency [3] | Potency [8] | Potency [6]

CC(C)c1cnn2c(NCc3ccccc3)cc(NCCCCCCN)nc12
active: Potency [1] 18.7 µM | Potency [2] 26.4 µM | Potency [7] 18.7 µM | Potency [4] 23.5 µM | Potency [5] 18.7 µM

CC(C)(C)[C@H](NC(=O)c1ccc(N)c(Cl)c1)C(=O)N1CCC[C@@H]1C(=O)N[C@H](C#N)CC(=O)O
active: Potency [1] 1.05 µM
inactive: viability (% of control) [9] 110% [at 3.51 µM] | viability, % of control [6] 122% [at 3.51 µM]

COc1ccc2c(c1OC)C(=O)OC2[C@H]1c2c(cc3c(c2OC)OCO3)CCN1C (stereo partly drawn)
active: Potency [1] 0.132 µM | Potency [2] 0.0418 µM | Potency [4] 0.148 µM | Potency [8] 3.32 µM | Potency [5] 2.64 µM | Potency [9] 6.62 µM | Potency [6] 1.87 µM

Cc1cc(O)c2c(c1)C(=O)c1cccc(O)c1C2=O
inactive: Potency [1] | Potency [8] | Potency [9] | Potency [6]

CCCc1nc(C(C)(C)O)c(C(=O)O)n1Cc1ccc(-c2ccccc2-c2nn[nH]n2)cc1
inactive: Potency [1] | Potency [2] | Potency [7] | Potency [3] | Potency [6]

C[C@@H]1CC[C@@]2(OC1)OC1CC3C4CC=C5CC(O)CCC5(C)C4CCC3(C)C1[C@@H]2C (stereo partly drawn)
inactive: Potency [1] | Potency [2] | Potency [7] | Potency [9] | Potency [6]

CCN(CC)CCNC(=O)c1c(C)[nH]c(C=C2C(=O)Nc3ccc(F)cc32)c1C
active: Potency [1] 1.36 µM | Potency [7] 1.36 µM | Potency [3] 0.855 µM | Potency [4] 0.762 µM | Potency [8] 17.1 µM | Potency [5] 6.79 µM | Potency [6] 0.96 µM

CN[C@@H]1C[C@H]2O[C@@](C)([C@H]1OC)n1c3ccccc3c3c4c(c5c6ccccc6n2c5c31)C(=O)N[C@H]4O
active: Potency [1] 0.148 µM | Potency [3] 0.148 µM | Potency [8] 1.66 µM | Potency [5] 1.48 µM | Potency [6] 0.118 µM

OC[C@H]1OC(O)C[C@@H](O)[C@H]1O (stereo partly drawn)
inactive: Potency [1] | Potency [8] | Potency [5] | Potency [9]

NC(=O)c1ncn([C@@H]2O[C@H](CO)[C@@H](O)[C@@H]2O)c1N
active: Potency [5] 2.64 µM
inactive: Potency [1] | Potency [2] | Potency [6]

CC(Cc1ccc(O)c(O)c1)(NN)C(=O)O (stereo not drawn)
active: Potency [2] 26.4 µM | Potency [5] 11.8 µM
inactive: Potency [1] | Potency [7] | Potency [6]

Cn1cnc2c(F)c(Nc3ccc(Br)cc3F)c(C(=O)NOCCO)cc21
inactive: Potency [7] | Potency [9]
active: Potency [1] 0.0074 µM | Potency [3] 0.0662 µM

COc1ccnc2[nH]cc(C(=O)C(=O)N3CCN(C(=O)c4ccccc4)C[C@@H]3C)c12
inactive: Potency [1] | Potency [2] | Potency [7] | Potency [9] | Potency [6]

N=c1ccn2c(n1)O[C@H]1[C@@H](O)[C@@H](CO)O[C@H]12
active: Potency [1] 5.9 µM | Potency [2] 0.059 µM | Potency [7] 11.8 µM | Potency [4] 2.96 µM | Potency [6] 16.6 µM
inactive: Potency [8]

C[C@@H](Cc1cc2c(c(C(N)=O)c1)N(CCCO)CC2)NCCOc1ccccc1OCC(F)(F)F
inactive: Potency [1] | Potency [8] | Potency [9] | Potency [6]

C[C@H](O)[C@@H]1C(=O)N2C(C(=O)O)=C(S[C@@H]3CN[C@H](CNS(N)(=O)=O)C3)[C@@H](C)[C@@H]12
inactive: Potency [1] | Potency [7] | Potency [3] | Potency [8] | Potency [6]

O=C(O)CCCCC(CCSCc1ccccc1)SCc1ccccc1 (stereo not drawn)
inactive: Potency [2] | Potency [9] | Potency [6]
active: Potency [1] 13.2 µM | Potency [7] 16.6 µM

CC(=O)OC[C@@H]1O[C@@H](n2ccc(=O)[nH]c2=O)[C@H](OC(C)=O)[C@H]1OC(C)=O
inactive: Potency [1] | Potency [2] | Potency [7] | Potency [8] | Potency [9] | Potency [6]

N[C@H]1CN(c2c(F)cc3c(=O)c(C(=O)O)cn(C4C[C@@H]4F)c3c2Cl)CC12CC2 (stereo partly drawn)
active: Potency [8] 16.6 µM
inactive: Potency [1] | Potency [7] | Potency [3] | Potency [6]

Oc1ccc([C@@H]2Oc3ccc(O)cc3[C@@H]3CCC[C@@H]32)cc1
inactive: Potency [1] | Potency [7]
active: Potency [2] 14.8 µM | Potency [6] 18.7 µM

C#C[C@]1(O)CC[C@@H]2[C@@H]3CCC4=CC(=O)CC[C@@H]4[C@H]3CC[C@@]21CC
inactive: Potency [1] | Potency [7] | Potency [8] | Potency [6]
active: Potency [2] 1.48 µM | Potency [5] 9.35 µM | Potency [9] 23.5 µM

CCCNC(=O)[C@H]1O[C@H]1C(=O)N[C@H](C(=O)N1CCC[C@@H]1C(=O)OC)C(C)CC (stereo partly drawn)
active: Potency [1] 5.9 µM | Potency [2] 5.26 µM | Potency [7] 6.62 µM | Potency [8] 11.8 µM | Potency [5] 16.6 µM | Potency [9] 2.64 µM | Potency [6] 4.69 µM

Cc1cncc2cccc(S(=O)(=O)N3CCCN(C(=O)CN)C[C@@H]3C)c12
inactive: Potency [2] | Potency [8] | Potency [9]
active: Potency [1] 0.418 µM | Potency [7] 16.6 µM | Potency [6] 18.7 µM

Cc1cc(C(=O)NOCCO)c(Nc2ccc(I)cc2F)n(C)c1=O
active: Potency [1] 0.0026 µM | Potency [6] 0.0074 µM
inactive: Potency [8]

O=c1[nH]c(=O)n([C@H]2C[C@@H](O)[C@@H](CO)O2)cc1F
active: Potency [1] 9.35 µM | Potency [2] 20.9 µM | Potency [7] 7.43 µM | Potency [5] 18.7 µM

CC(C)(C)c1nc2c3cc[nH]c(=O)c3c3cc(F)ccc3c2[nH]1
inactive: Potency [1]
active: Potency [3] 1.32 µM | Potency [8] 0.0118 µM | Potency [5] 0.662 µM

Oc1cc2c(cc1O)C1c3ccc(O)c(O)c3OCC1(O)C2 (stereo not drawn)
inactive: Potency [1] | Potency [2] | Potency [7] | Potency [8] | Potency [9] | Potency [6]

CCc1nc(-c2cccc(C)c2)c(-c2ccnc(NC(=O)c3ccccc3)c2)s1
active: Potency [2] 23.5 µM | Potency [7] 6.62 µM | Potency [5] 16.6 µM
inactive: Potency [1]

c1cc(CN2CCCNCCNCCCNCC2)ccc1CN1CCCNCCNCCCNCC1
inactive: Potency [1] | Potency [2] | Potency [8]

CNC(=O)c1cccc(-c2ccc3c(N4CCOC[C@H]4C)nc(N4CCOC[C@H]4C)nc3n2)c1
active: Potency [2] 0.0166 µM | Potency [7] 0.469 µM | Potency [3] 0.0935 µM | Potency [4] 0.166 µM | Potency [8] 1.18 µM | Potency [5] 0.0166 µM | Potency [9] 0.0235 µM | Potency [6] 0.0166 µM
